Results on 50 compounds are retold here after ChEMBL document CHEMBL4513216, “Probing the Open Global Health Chemical Diversity Library for Multistage-Active Starting Points for Next-Generation Antimalarials” (ACS Infect Dis, 2020).

Screen size: about 65,000 compounds; about 2,100 (3.2%) showed an effect of 50% or more. The median lay at about -52%. Only a selection was taken, and strong results are over-represented in it overall.

The subject of the test is Plasmodium falciparum. The experiment in a line: Screen against P. falciparum Asexual Blood Stage (ABS), at 5uM. Conditions: tested at 5 uM. It counts as functional, Dd2.
Turning to `c1cncc(CO[C@H]2CC[C@H]3[C@@H]2OCCN3C2CCOCC2)c1`, the INHIBITION was -57.8%.
With `O=C1[C@H]2CN(C3CCOCC3)C[C@H]2CN1Cc1ccncc1`, the INHIBITION is listed as -33.5%.
With `CO[C@@H]1CCN(C2CCOCC2)C[C@@H]1Cc1ccccc1` the figure was 80.8%; with `O=C1[C@H]2CN(C3CCOCC3)C[C@H]2CN1Cc1cccnc1`, -28.2%.
`O=C1N(Cc2cccnc2)C[C@H]2CN(C3CCOCC3)CCN12`: the INHIBITION is given as -55.6%.
For `CO[C@H]1CCN(C2CCOCC2)C[C@@H]1Cc1ccccc1`, the INHIBITION came to 78.7%.
`c1ccc(C[C@H]2CN(C3CCOCC3)CC[C@H]2OCC2CC2)cc1`: the INHIBITION is listed as 74.9%.
For `Cc1nnc(N2CC[C@@H](OCC3CC3)[C@@H](Cc3ccccc3)C2)s1`, the INHIBITION amounted to 84.8%.
On to `NC(=O)C1CN(C(=O)Cc2cccnc2)CCN(C2CCOCC2)C1` (stereo not given), for which the INHIBITION is on record as -92.3%.
Regarding `c1ccc(CN2C[C@@H]3OCCN(CC4CCCO4)[C@@H]3C2)nc1` (stereo not given in full), the INHIBITION is -0.326%.
`CCCN1CCN(C(=O)c2cnc(C)nc2)[C@H]2CS(=O)(=O)C[C@H]21`: the INHIBITION is on record as -183%.
Consider `O=C(C1CCCCC1)N1CC2(CCNCC2)C1`, for which the INHIBITION is -23.1%.
Turning to `CC(C)CN1CC[C@@H]2[C@@H]1CCN2C(=O)N(C)C`, the INHIBITION is reported as -67.2%.
In the case of `Cc1cnn(CC(C)NCC(=O)NC2CCOCC2)c1` (stereo not given) it was 14.5%.
Regarding `Cc1cnn(CC2CCN(CC(O)c3ccccc3Cl)CC2)c1` (stereo not given), the INHIBITION is 78%.
In the case of `CC(C)N1CCC(Cn2cc(C(N)=O)cn2)CC1`, the INHIBITION was -7.48%.
In the case of `c1cc(CO[C@@H]2CN(Cc3ccoc3)[C@@H]3CCCO[C@@H]32)ccn1`, the INHIBITION was -102%.
Consider `O=C(CC1CCCC1)NCCNCc1cccc2c1OCCO2`, for which the INHIBITION is 71.6%.
Take `COCC(=O)N1C[C@H]2CNC[C@@]2(C(=O)NCc2c(C)noc2C)C1`: the INHIBITION is -53.3%.
On to `O=C1[C@H]2CN(Cc3ccccn3)C[C@H]2CN1c1ccsc1`, for which the INHIBITION was -16.2%.
In the case of `O=C(NCc1cccnc1)Nc1cc(C(F)(F)F)c[nH]c1=O`, the INHIBITION was found to be 79%.
For the compound `CC(C)CN1CCC2(CC(C(=O)NCc3cccnc3)=NO2)C1` (stereo not given), the INHIBITION was -53.1%.
`O=C(Nc1cc(C(F)(F)F)c[nH]c1=O)C1CCCN1` (stereo not given): the INHIBITION is -151%.
Regarding `CCCNC1(c2ccc(Cl)cc2)CCOCC1`, the INHIBITION was found to be 67.7%.
For `COCCNC1(c2ccc(Cl)cc2)CCOCC1`, the INHIBITION was 65.6%.
With `CCOCCNC1(c2ccc(Cl)cc2)CCOCC1`, the INHIBITION came to 27.1%.
As for `CCn1ccnc1CN1CCCN(C(=O)Cc2ccc(F)cc2)CC1`, the INHIBITION turned out to be -4.98%.
With `CN(C)Cc1cncc2c1CCN(Cc1ccoc1)C2` the figure was -67.1%.
In the case of `CCCN1CCN(C(=O)c2ccc(Cl)cn2)[C@H]2CS(=O)(=O)C[C@H]21` it was -54.2%; in that of `COc1cc(N2CCC[C@]3(C(=O)O)CN(C(C)C)C[C@@H]3C2)ncn1`, -85.1%.
In the case of `CC(CNC(=O)c1cc(Cl)ccc1I)N1CCCC1` (stereo not given) it was 71.1%.
Take `CCN1CCC2(CC1)C(=O)Nc1ccc(C(=O)NC)cc12`: the INHIBITION is recorded as -38.9%.
Consider `CN(C)c1nccc(N(C)C2CCN(CC3CCOC3)CC2)n1` (stereo not given), for which the INHIBITION was -4.08%.
For `CC(C)(C)c1cc(CN2C[C@@H]3CC[C@H]2CN(Cc2ccccn2)C3)n[nH]1`, the INHIBITION was 74.1%.
`COc1ccc(C(=O)C2CCCN(Cc3cc(C)n[nH]3)C2)c(OC)c1` (stereo not given): the INHIBITION is listed as -4.88%.
Take `c1cnc(N2CCO[C@H]3CN(CC4CC4)C[C@H]32)nc1`: the INHIBITION is recorded as 3.32%.
In the case of `CC[C@@H]1N(C)CCC[C@]12CCC(=O)N2Cc1ccncc1`, the INHIBITION stood at 3.77%.
Consider `Cc1nn(C)c2ncc(S(=O)(=O)N3CCCN4CCCC4C3)cc12` (stereo not given), for which the INHIBITION worked out at -18.1%.
For `COCCNC(=O)[C@@]12CCO[C@@H]1CCN(Cc1ccncc1)C2`, the INHIBITION is recorded as -51.1%.
With `CN(Cc1ccccc1)c1ncccc1CNC1CN2CCC1CC2` (stereo not given) the figure was 62.6%; with `CC(=O)N1CCOCC2(CCCNC2)C1` (stereo not given), -96.3%.
As for `COc1cccc(CNCc2ccccc2Cl)c1O`, the INHIBITION is 77%.
As for `Fc1cnc(N2CCOC3(CCN(Cc4ccsc4)CC3)C2)nc1`, the INHIBITION is given as 81.6%.
As to `CN(C)C(=O)CN1CCN(C(=O)Cc2csc(-c3ncccn3)n2)CC1`, the INHIBITION turned out to be 6.7%.
As to `CN(Cc1cc(F)cc2cccnc12)CC1CCN(CCO)CC1`, the INHIBITION is on record as 84.7%.
As for `Cc1noc(C)c1CN1C[C@H](OCC(=O)N(C)C)[C@H]2COC[C@H]21`, the INHIBITION was -85.8%.
Regarding `O[C@@]1(c2ccccn2)CC[C@H]2CN(Cc3ccccn3)C[C@H]21`, the INHIBITION is listed as -89.9%.
For the compound `CC1=N[C@@]2(CC[C@@H]3CN(Cc4ccccc4C)C[C@@H]32)C(=O)N1CC1CC1`, the INHIBITION was found to be 85.1%.
With `Cc1ccc(CN2CC[C@@H]3[C@@H]2CCN3C(=O)Cc2cccs2)o1` the figure was -34.3%; with `CC(C)(NCc1cccc(O)c1)c1ccc2c(c1)OCO2`, 88.9%.
